The values below come from ChEMBL document CHEMBL3988442, “University of Dundee, Small-Polar-MMV Screening Library” (2021).

Several values for one entry are separate records, joined by “and”; a condition that tells them apart may be missing. Identical values can stand only once. For some of these results: Entries with a potency or affinity are not part of this list.

Holding throughout (parameters): scale not given: direction of the effect not stated beside the values
Assay [1] has as its target Protein translocase subunit SecA (Escherichia coli (strain K12)) (UniProt P10408). Put plainly: Assay to Identify E. coli SecA ATPase Inhibitors. Type of assay: functional. The settings on record: 30 µM.
In assay [2] the target is T1, Ubiquitin-activating enzyme e1, putative (Leishmania donovani (strain BPK282A1)) (UniProt E9BSI1).
T1 sequence (whole entry): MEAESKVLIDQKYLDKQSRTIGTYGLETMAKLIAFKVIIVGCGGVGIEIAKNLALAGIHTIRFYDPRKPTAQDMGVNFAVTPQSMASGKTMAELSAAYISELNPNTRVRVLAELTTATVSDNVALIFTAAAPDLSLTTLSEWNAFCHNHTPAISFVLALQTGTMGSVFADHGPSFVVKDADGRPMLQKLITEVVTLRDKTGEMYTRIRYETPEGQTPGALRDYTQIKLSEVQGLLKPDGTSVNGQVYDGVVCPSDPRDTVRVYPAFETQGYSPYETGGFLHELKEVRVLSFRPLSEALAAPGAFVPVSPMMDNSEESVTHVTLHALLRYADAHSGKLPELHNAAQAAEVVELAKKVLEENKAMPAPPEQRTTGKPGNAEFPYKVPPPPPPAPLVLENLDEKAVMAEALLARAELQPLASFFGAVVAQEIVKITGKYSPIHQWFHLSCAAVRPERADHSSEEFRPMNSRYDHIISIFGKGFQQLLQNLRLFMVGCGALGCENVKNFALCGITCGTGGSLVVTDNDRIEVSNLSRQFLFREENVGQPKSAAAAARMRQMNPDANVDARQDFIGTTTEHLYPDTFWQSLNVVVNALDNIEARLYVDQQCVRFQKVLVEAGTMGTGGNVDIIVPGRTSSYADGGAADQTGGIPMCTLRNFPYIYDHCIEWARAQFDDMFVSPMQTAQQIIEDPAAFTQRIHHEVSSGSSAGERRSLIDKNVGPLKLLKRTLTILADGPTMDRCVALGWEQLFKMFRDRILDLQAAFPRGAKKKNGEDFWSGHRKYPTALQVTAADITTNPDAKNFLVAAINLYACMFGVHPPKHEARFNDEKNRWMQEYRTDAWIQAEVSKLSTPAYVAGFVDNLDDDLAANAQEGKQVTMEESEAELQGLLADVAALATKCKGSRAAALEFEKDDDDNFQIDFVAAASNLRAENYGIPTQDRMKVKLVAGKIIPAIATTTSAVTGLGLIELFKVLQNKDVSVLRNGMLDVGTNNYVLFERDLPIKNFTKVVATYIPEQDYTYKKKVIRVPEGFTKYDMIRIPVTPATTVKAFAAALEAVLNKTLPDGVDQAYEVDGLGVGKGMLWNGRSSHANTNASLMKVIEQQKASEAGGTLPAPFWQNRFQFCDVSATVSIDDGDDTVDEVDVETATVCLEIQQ
Put plainly: Leishmania donovani Ubiquitin Activating Enzyme (LdE1). The conditions noted are these: 30 µM. Type of assay: functional.

Assay [3] addresses AMP-activated protein kinase, AMPK (Homo sapiens) (UniProt P54646+O43741+P54619+Q9UGJ0+Q9Y478+Q13131+Q9UGI9). Put plainly: AMP-dependent Kinase enzyme assay. An in vitro enzyme assay that detects ADP turnover that is directly proportional to AMPK activity. This uses naive AMPK that is activated during the assay with MK-8722. Type of assay: functional. The settings on record: 30 µM.

Assay [4] deals with Sialic acid-binding Ig-like lectin 9 (Homo sapiens) (UniProt Q9Y336). Put plainly: Hs-Siglec9 ALPHAscreen SOP 20170721. The conditions noted are these: 10 µM.
Another assay relates to Trypanosoma cruzi. Put plainly: Trypanosoma cruzi phosphomannomutase and mannose-1-phosphate guanylyltransferase assay. Type of assay: functional. The conditions noted are these: 10 µM.
Assay [5] concerns the target T2, Arginase-2, mitochondrial (Homo sapiens) (UniProt P78540).
T2 sequence (whole entry): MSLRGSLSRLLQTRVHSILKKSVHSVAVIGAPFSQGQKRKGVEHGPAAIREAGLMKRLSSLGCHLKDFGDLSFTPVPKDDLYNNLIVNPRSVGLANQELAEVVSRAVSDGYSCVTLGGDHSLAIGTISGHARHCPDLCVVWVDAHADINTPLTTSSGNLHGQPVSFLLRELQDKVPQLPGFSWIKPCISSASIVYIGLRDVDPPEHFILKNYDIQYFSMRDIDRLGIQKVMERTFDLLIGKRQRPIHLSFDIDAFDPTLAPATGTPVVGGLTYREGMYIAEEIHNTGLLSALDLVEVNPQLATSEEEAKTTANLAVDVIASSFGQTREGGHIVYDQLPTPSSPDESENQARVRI
Put plainly: in vitro enzyme assay to detect the production of urea directly proportional to the activity of Arginase II. Also: in the data most compounds retested in dose-response had high values. Type of assay: functional. The conditions noted are these: 33.3 µM.

For assay [6], the target named is T3, Proteasome subunit beta (Trypanosoma cruzi) (UniProt O96673).
T3 sequence (whole entry): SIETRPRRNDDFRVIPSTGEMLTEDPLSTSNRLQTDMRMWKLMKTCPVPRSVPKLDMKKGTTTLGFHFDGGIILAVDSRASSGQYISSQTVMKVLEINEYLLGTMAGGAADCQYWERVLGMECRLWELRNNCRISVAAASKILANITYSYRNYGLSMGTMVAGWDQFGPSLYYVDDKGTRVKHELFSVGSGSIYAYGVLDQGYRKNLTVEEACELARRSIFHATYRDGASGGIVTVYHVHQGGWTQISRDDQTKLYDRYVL
Put plainly: Trypanosoma cruzi proteasome chymotrypsin-like activity (TcProtChymo) assay. Also: in the data most compounds retested in dose-response had high values. Type of assay: functional. The settings on record: 9.37 µM.

The species entered for another assay is Homo sapiens. Put plainly: To identify inhibition of the IFN signalling (Jak-Stat) pathway via expression of an eGFP reporter gene under the control of an IFN-stimulated response element (ISRE) containing MxA promoter. It is filed as functional. The conditions noted are these: 30 µM.
In assay [7] the target is T4, Tyrosyl-tRNA synthetase, putative (Trypanosoma cruzi (strain CL Brener)) (UniProt Q4DSP6).
T4 sequence (whole entry): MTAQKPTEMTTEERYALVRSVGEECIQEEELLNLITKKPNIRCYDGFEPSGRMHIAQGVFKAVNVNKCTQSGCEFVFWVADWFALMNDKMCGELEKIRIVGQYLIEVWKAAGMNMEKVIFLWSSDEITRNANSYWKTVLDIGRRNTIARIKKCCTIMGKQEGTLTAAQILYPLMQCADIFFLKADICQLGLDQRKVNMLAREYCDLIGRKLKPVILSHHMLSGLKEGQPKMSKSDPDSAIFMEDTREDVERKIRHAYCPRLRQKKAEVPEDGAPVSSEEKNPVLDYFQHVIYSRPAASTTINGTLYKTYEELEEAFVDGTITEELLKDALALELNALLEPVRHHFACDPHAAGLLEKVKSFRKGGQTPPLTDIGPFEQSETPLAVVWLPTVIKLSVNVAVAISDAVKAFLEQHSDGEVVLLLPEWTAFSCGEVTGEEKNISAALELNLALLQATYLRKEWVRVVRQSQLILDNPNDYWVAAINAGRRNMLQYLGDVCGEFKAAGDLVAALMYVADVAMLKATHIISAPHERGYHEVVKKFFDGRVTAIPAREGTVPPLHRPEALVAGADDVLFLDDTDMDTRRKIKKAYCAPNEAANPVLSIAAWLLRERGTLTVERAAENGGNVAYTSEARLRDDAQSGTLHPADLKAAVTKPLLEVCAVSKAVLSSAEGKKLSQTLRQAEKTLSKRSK
Put plainly: Trypanosoma cruzi tyrosyl tRNA synthetase (TcYRS) _High Tyrosine SOP. Also: in the data most compounds retested in dose-response had high values. It is filed as functional. The conditions noted are these: 30 µM.

In assay [8] the target is T4, Tyrosyl-tRNA synthetase, putative (Trypanosoma cruzi (strain CL Brener)). Put plainly: Trypanosoma cruzi tyrosyl tRNA synthetase (TcYRS) SOP. Type of assay: functional. The conditions noted are these: 30 µM.
For assay [9], the target named is Chromo domain-containing protein 1 (Saccharomyces cerevisiae (strain ATCC 204508 / S288c) (Baker's yeast)) (UniProt P32657). Put plainly: ScCHD-1 Enzyme Inhibition Assay. Also: in the data most compounds retested in dose-response had high values. Type of assay: functional. The conditions noted are these: 30 µM.
For a further assay, the system named is N/A. Put plainly: Trypanosoma cruzi proteasome luciferase counter-screen. The conditions noted are these: 9.37 µM. Type of assay: functional. In general terms: A counterscreen serves to expose hits that act by an unwanted route or on another target.

Protein translocase subunit SecA (Escherichia coli (strain K12)), sequence (P10408 whole entry): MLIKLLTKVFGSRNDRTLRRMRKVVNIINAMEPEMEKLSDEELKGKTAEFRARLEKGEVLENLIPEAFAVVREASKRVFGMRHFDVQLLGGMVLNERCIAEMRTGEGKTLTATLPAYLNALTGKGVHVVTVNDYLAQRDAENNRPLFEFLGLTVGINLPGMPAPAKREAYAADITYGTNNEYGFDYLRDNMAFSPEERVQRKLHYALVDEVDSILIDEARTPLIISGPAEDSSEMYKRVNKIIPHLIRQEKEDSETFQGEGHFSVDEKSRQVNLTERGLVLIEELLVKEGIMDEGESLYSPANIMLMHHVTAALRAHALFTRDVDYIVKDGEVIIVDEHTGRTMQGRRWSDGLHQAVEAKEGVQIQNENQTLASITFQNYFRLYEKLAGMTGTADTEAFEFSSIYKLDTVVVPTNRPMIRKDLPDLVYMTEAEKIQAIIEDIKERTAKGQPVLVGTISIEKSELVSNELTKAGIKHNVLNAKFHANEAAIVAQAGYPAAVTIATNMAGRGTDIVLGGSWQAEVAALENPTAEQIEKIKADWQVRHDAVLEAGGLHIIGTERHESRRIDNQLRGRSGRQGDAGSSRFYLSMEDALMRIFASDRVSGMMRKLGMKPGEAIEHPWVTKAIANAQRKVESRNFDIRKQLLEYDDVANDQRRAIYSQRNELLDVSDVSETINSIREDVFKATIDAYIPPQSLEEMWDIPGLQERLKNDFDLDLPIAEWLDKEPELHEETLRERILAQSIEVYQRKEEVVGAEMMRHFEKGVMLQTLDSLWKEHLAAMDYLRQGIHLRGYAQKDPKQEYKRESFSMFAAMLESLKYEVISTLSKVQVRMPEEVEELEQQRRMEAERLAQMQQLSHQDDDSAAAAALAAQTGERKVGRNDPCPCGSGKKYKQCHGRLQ
Sialic acid-binding Ig-like lectin 9 (Homo sapiens), sequence (Q9Y336 whole entry): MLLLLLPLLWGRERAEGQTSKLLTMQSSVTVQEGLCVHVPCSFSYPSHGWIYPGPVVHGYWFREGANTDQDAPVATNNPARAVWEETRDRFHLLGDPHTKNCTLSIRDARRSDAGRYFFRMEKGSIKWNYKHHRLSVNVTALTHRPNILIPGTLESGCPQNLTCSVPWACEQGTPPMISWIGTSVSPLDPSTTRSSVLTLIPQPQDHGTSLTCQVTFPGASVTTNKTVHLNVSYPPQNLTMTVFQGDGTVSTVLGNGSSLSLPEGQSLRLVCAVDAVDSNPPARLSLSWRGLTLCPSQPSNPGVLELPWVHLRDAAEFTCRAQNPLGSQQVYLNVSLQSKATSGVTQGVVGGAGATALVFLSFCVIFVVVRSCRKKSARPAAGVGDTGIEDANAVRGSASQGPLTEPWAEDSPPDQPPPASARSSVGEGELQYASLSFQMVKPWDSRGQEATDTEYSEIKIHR
Chromo domain-containing protein 1 (Saccharomyces cerevisiae (strain ATCC 204508 / S288c) (Baker's yeast)), sequence (P32657 whole entry, the tested form may be a part): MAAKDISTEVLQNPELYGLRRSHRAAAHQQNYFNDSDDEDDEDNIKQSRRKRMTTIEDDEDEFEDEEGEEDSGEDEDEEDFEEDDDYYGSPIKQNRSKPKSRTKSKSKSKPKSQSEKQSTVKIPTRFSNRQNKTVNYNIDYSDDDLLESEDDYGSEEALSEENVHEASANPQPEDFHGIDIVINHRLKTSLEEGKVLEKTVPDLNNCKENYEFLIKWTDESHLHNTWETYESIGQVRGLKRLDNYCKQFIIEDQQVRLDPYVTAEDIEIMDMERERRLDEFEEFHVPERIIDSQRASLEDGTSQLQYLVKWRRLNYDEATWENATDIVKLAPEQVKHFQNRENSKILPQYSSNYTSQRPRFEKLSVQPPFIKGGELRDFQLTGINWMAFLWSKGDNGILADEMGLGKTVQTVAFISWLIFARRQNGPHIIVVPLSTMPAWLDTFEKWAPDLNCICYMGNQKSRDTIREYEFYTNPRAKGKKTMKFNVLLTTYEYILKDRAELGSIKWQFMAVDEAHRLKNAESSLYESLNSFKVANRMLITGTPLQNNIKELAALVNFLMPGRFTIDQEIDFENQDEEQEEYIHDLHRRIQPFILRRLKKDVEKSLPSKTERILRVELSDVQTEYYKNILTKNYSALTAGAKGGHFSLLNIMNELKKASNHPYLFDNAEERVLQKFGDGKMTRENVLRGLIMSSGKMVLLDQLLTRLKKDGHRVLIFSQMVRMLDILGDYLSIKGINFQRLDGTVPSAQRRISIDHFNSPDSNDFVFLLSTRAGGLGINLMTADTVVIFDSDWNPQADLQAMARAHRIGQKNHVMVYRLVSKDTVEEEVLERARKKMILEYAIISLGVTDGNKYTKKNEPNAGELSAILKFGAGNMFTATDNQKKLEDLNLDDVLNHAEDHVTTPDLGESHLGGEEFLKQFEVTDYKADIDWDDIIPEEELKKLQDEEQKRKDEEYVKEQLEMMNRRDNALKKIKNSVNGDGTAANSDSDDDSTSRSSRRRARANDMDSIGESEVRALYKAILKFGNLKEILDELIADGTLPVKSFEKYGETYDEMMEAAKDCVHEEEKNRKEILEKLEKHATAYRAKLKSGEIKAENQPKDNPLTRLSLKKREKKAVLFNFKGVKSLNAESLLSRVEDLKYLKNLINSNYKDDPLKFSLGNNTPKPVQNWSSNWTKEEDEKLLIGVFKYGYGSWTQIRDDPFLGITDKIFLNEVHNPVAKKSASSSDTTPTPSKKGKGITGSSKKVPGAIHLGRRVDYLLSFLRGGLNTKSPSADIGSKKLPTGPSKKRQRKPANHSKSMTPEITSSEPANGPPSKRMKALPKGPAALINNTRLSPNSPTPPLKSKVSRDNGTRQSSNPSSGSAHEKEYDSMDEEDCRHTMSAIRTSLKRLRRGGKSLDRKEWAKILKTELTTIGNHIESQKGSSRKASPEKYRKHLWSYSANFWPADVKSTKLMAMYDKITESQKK

For the compound `CNC1CCCN(Cc2noc(C3CC3)n2)C1` (centres undefined), the Percent Effect in [1] was 0.64%; in [2], -5.41%; in assay [3], -3.33%; in assay [4], -1.4%; with Trypanosoma cruzi, -0.193%; in [5], -0.476%. For the same compound, the Percent Effect is 1.9% in assay [6]; -1.86% in the assay filed under Homo sapiens; 1.59% in [7]; 0% in [8]; 0.831% in assay [9].

Consider `O=C(COCc1ccccc1)N1CCCC(n2cncn2)C1` (centres undefined), for which the Percent Effect in assay [1] is -4.9%; in assay [2], 16.2%; in assay [3], -5.92%; in assay [4] it was 0.0525%; with Trypanosoma cruzi it was 1.79%; in assay [5], -2.4%. The Percent Effect in [6] is 7.57%; in the assay filed under Homo sapiens, 11.4%; in [7] it was 6.4%; in assay [8] it was 18.5%; in assay [9], -4.59%.

For the compound `CSC(C)C(=O)NCCCc1cc(N)n(-c2ccccc2)n1` (centres undefined), the Percent Effect was -3.19% in [1]; -5.48% in assay [2]; 16.9% in assay [3]; -3.4% in [4]; -2.15% in the assay on Trypanosoma cruzi; -12.3% in assay [5]. In addition, the Percent Effect in assay [6] is 74.4% and 84.2% and 83.7%; with N/A it was 46.1% and 47.4%; in the assay listed under Homo sapiens it was 14.8%; in assay [7], -1.07%; in assay [8], 0%; in [9], -2.72%.

Turning to `Cc1cnn(C2CN(CC(=O)NCc3ccccn3)C2)c1`, the Percent Effect in assay [1] was 0.391%; in assay [2], 26.3%; in [3], -12.2%; in [4], -9.97%; with Trypanosoma cruzi, 7.56%; in [5], -4.32%. The Percent Effect in [6] is 63.5% and 62% and 58.8%; in the assay on N/A, 11.6% and 13.6%; in the assay filed under Homo sapiens, -8.2%; in assay [7] it was 17.2%; in [8] it was 25.9%; in assay [9], -5.97%.

Consider `COc1cccc(C(=O)NCC(O)c2cccs2)c1` (centres undefined), for which the Percent Effect in assay [1] is -3.69%; in [2], 11%; in assay [3], 7.67%; in assay [4], 3.99%; with Trypanosoma cruzi, 6.46%; in assay [5] it was 0%. The Percent Effect in assay [6] was 34.1% and 33.9% and 40.3%; in the assay with N/A, 6.45% and 13%; in the assay filed under Homo sapiens it was -9.23%; in assay [7], 7.53%; in [8] it was 17.5%; in assay [9], -3.59%.

As for `CCN(CC)C(=O)CCc1c(C)nc2cc(O)nn2c1C`, the Percent Effect in assay [1] is -1.3%; in assay [2], 0%; in assay [3] it was -288%; in [4], 0.0855%; in the assay on Trypanosoma cruzi, -3.99%; in [5], -1.18%. For the same compound, the Percent Effect is 24.1% in [6]; 3.53% in the assay filed under Homo sapiens; 4.25% in [7]; 7.79% in assay [8]; -6.56% in assay [9].

For `Cc1ccc(-c2cc(N)c(=O)n(CC(=O)NC3CCCCC3)n2)s1`, the Percent Effect in assay [1] was -4.68%; in assay [2], 6.76%; in [3], 14.2%; in [4], 4.48%; in the assay with Trypanosoma cruzi, -4.74%; in assay [5], 4.41%. In addition, the Percent Effect in assay [6] was 8.42%; in the assay filed under Homo sapiens it was 15.6%; in assay [7], 1.07%; in assay [8] it was 6.49%; in assay [9], -8.72%.

Consider `CC(C)c1n[nH]c(C2CN(Cc3nnc(C4CC4)o3)CCO2)n1` (centres undefined), for which the Percent Effect is -2.46% in assay [1]; 0% in assay [2]; 9.78% in [3]; -2.59% in assay [4]; -3.87% with Trypanosoma cruzi; -8.37% in assay [5]. For the same compound, the Percent Effect in assay [6] is 6.47%; in the assay listed under Homo sapiens, 27.6%; in assay [7] it was -5.42%; in assay [8], -11.4%; in [9] it was -1.54%.

For the compound `CS(=O)(=O)N[C@@H]1CN(C(=O)c2ccccn2)[C@@H]2CCCO[C@@H]21`, the Percent Effect in assay [1] was -5.18%; in assay [2] it was 5.41%; in [3], 4.88%; in assay [4], 2.32%; in the assay on Trypanosoma cruzi, -0.489%; in assay [5], 2.87%. Further, the Percent Effect in assay [6] is 18.4%; in the assay listed under Homo sapiens it was -7.84%; in assay [7] it was 4.32%; in assay [8], 7.69%; in [9], -0.379%.

`CS(=O)(=O)c1ccc(CNC(=O)N2CCC(c3ccccc3)CC2)cc1`: the Percent Effect in [1] is -1.75%; in assay [2], 7.59%; in assay [3], 0.598%; in [4], -2.13%; in the assay with Trypanosoma cruzi, -5.76%; in assay [5] it was 3.42%. Also, the Percent Effect was 5% in [6]; 8.31% in the assay filed under Homo sapiens; -3.45% in assay [7]; 1.27% in assay [8]; -6.29% in assay [9].

Take `O=C(N[C@@H]1CN(c2ncccn2)[C@@H]2CCCO[C@@H]21)c1cnccn1`: the Percent Effect was -3.44% in assay [1]; 2.67% in [2]; 2.76% in assay [3]; 2.22% in assay [4]; 0.772% in the assay on Trypanosoma cruzi; -38.9% in [5]. Also, the Percent Effect is 9.91% in assay [6]; -16.7% in the assay filed under Homo sapiens; 6.25% in assay [7]; 20% in assay [8]; -7.55% in assay [9].
